Reference: the supplement of paper PMC4840960
Counter-ions that a name gives are not always drawn. ± gives the standard deviation of the averaged measurements.

Tests used:
[1] = system: E18 rat cortical neuron-glia co-culture; assay: fiber score / MBP score (myelination specific beyond OL differentiation) (ratio); higher = more myelination-specific MBP alignment; details: treatment time: 8 days (DIV5-DIV13)
Summary of the method: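 Reported values are fiber score (continuous MBP fiber length per Olig2+ nucleus) divided by MBP score (thresholded MBP area × intensity per Olig2+ nucleus). They come from primary E18 rat cortical co-cultures treated with library compounds at 1 or 5 µM in myelination medium from DIV5 to DIV13, then fixed in 4 % paraformaldehyde, immunostained for MBP and Olig2 with DAPI, and analysed over four 10X fields per well in duplicate wells.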

[2] = system: E18 rat cortical neuron-glia co-culture; assay: myelination (MBP fiber length per Olig2+ nucleus), % of 1 µM DAPT response (DMSO = 0) (% of DAPT); higher = more myelination, active = 50 or more; details: treatment time: 8 days (DIV5-DIV13)
Summary of the method: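 Rat cortical co-cultures from E18 tissue were dissociated with papain and plated at 20,000 cells/well on 96-well plates coated with poly-d-lysine/laminin. From DIV5 to DIV13, library compounds were added at 1 or 5 µM in myelination medium. After fixation in 4 % paraformaldehyde, cultures were immunostained for MBP and Olig2 and counterstained with DAPI, and four 10X fields were analysed in each of duplicate wells. The myelination value is the length of continuous straight MBP fibers per Olig2+ nucleus, normalised so that 0.1 % DMSO is 0 and a 1 µM positive control is 100.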

SMILES | fiber score / MBP score ([1]; 1 µM) | fiber score / MBP score ([1]; 5 µM) | myelination ([2]; 1 µM) | myelination ([2]; 5 µM)
COc1cc(C(=O)NC2CCCNC2)cc(OC)c1OC (configuration not stated) [Troxipide] | 0.692 | 0.803 | -15.3 (inactive) | -5 (inactive)
OCCOCCN1CCN(C2=Nc3ccccc3Sc3ccccc32)CC1 [Quetiapine hemifumarate] | 0.545 | 0.327 | -10 (inactive) | -19.9 (inactive)
Cc1nc(=O)c2cc(CN(C)c3ccc(C(=O)N[C@@H](CCC(=O)O)C(=O)O)s3)ccc2[nH]1 [Raltitrexed] | 1.33 | 1.67 | 177 | 591 (active)
CC(C(=O)O)c1ccc(CC2CCCC2=O)cc1 (configuration not stated) [loxoprofen] | 0.944 | 0.875 | 1.34 (inactive) | -10.6 (inactive)
CN1CCN(CC/C=C2/c3ccccc3Sc3ccc(S(=O)(=O)N(C)C)cc32)CC1 [Thiothixene] | 0.826 | 1.29 | -6.05 (inactive) | 42.5 (inactive)
CC1COc2c(N3CCN(C)CC3)c(F)cc3c(=O)c(C(=O)O)cn1c23 (configuration not stated) [Ofloxacin] | 0.775 ± 0.041 | 0.784 ± 0.19 | -16.9 (inactive) | -17 (inactive)
O=C1N(c2ccccc2)c2ccccc2C1(Cc1ccncc1)Cc1ccncc1 [Linopirdine] | 0.779 | 0.73 | -4.06 (inactive) | -12 (inactive)
COc1ccc(CC2c3cc(OC)c(OC)cc3CC[N+]2(C)CCC(=O)OCCCCCOC(=O)CC[N+]2(C)CCc3cc(OC)c(OC)cc3C2Cc2ccc(OC)c(OC)c2)cc1OC (configuration not stated) [Atracurium] | 0.771 | 0.948 | -11.6 (inactive) | 63.1
CC(C)OC(=O)C(C)(C)Oc1ccc(C(=O)c2ccc(Cl)cc2)cc1 [Fenofibrate] | 0.901 | 0.661 | -0.815 (inactive) | 21.8 (inactive)
CCOC(=O)C1=C(C)NC(C)=C(C(=O)OC)C1c1cccc(Cl)c1Cl (configuration not stated) [Felodipine] | 1.27 | 0.858 | 20.4 (inactive) | 8.21 (inactive)
CCN1CCN(C(=O)N[C@@H](C(=O)N[C@@H]2C(=O)N3[C@@H]2SC(C)(C)[C@@H]3C(=O)O)c2ccccc2)C(=O)C1=O [Piperacillin] | 0.703 | 0.948 | -13.4 (inactive) | 5.13 (inactive)
OC(Cn1cncn1)(Cn1cncn1)c1ccc(F)cc1F [Fluconazole] | 0.906 | 0.784 | 5.01 (inactive) | -19.9 (inactive)
O=C1CN(/N=C/c2ccc(-c3ccc([N+](=O)[O-])cc3)o2)C(=O)N1 [Dantrolene sodium salt dihydrate] | 0.33 | 0.372 | -11.8 (inactive) | -14.2 (inactive)
CC(C)NCC(O)COc1ccc(CC(N)=O)cc1 (configuration not stated) [Atenolol] | 1.03 | 1.04 | 2.66 (inactive) | 7.87 (inactive)
CC1(C)S[C@@H]2[C@H](NC(=O)[C@H](N)c3ccc(O)cc3)C(=O)N2[C@H]1C(=O)O [Amoxicillin] | 0.764 | 0.761 | -18.6 (inactive) | -33.3 (inactive)
CC(C)NCC(O)c1cc(O)cc(O)c1 (configuration not stated) [Metaproterenol] | 0.313 | 0.371 | -16.5 (inactive) | -14.3 (inactive)
CN1[C@@H](CC(=O)c2ccccc2)CCC[C@H]1C[C@H](O)c1ccccc1 [Lobeline] | 0.981 | 0.451 | 2.9 (inactive) | -19.7 (inactive)
CC(C)(C)NCC(O)c1ccc(O)c(CO)c1 (configuration not stated) [Albuterol] | 0.654 | 0.789 | -29.6 (inactive) | -17.3 (inactive)
